Peg3 prom inh – reduces Peg3 promoter-driven luciferase expression in HeLa; HeLa PEG-Prom luciferase reporter, luminescence, overnight; inhibition, % at 20 µM; actives 1.7% (n = 360,000); AID 588405;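 active = inhibition of at least 50% at 20 µM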
TROY signal inh – TROY signaling inhibition; inhibition, % at 10 µM; actives 0.98% (n = 360,000); Q293 LMP1-TROYcd NF-kB luciferase reporter, 4 h; AID 1347056;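 active = compounds whose plate-normalised and pattern-corrected inhibition of the luciferase reporter signal at the single screening dose is 50% or more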
CF NFkB inh – cystic fibrosis NF-kB activation inhibition | KKLEB NF-kB-GFP reporter, PAF-induced, GFP fluorescence overnight | inhibition, % at 5 µM | actives 0.86% (n = 360,000) | AID 588850;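 active = at least 50% inhibition at 5 µM, scaled per plate between neutral and stimulator controls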;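 also: PAF is a Pseudomonas aeruginosa culture filtrate used as stimulus; plate controls were PAF-stimulated DMSO wells for no effect and unstimulated DMSO wells for full effect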
HIF-2a inh – blocks HIF-2a reporter activity. actives 0.72% (n = 360,000). inhibition, % at 18.8 µM. 786-0 RCC cells HIF-2a reporter, luciferase luminescence, overnight. AID 624352;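 active = inhibition of the luminescence signal of 40% or more relative to plate controls, in a single-dose primary screen at 18.75 µM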
KKLEB tox – counter-screen for CF NF-kB inhibitors: cytotoxicity; KKLEB CF airway cells viability, ATPlite luminescence, overnight; active compounds read low; cells stimulated with P. aeruginosa culture filtrate; activity change (cytotoxicity), % at 5 µM; actives 0.36% (n = 360,000);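 active = corrected activity change at or below -50% at 5 µM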
TWEAK Fn14 block – inhibitors of TWEAK-Fn14 interaction signaling; TWEAK-stimulated Fn14 reporter cells, luciferase luminescence, 8 h; actives 2% (n = 360,000); inhibition, % at 10 µM; AID 1159606; in the data active = inhibition above about 50%
Active calls of the source: *; . = not tested or not shown. Compounds with a hit are over-represented: about 4% of the library has one in this group of screens.

SMILES	Peg3 prom inh	TROY signal inh	CF NFkB inh	HIF-2a inh	KKLEB tox	TWEAK Fn14 block
O=C(Nc1ccc(Cl)cc1F)C1CC(=O)N(Cc2ccco2)C1 (configuration not stated)	-8	-7	24	3	-18	9
Cc1ccc(NC(=S)c2nc3ccccc3s2)cc1	-99	55*	-2	-89	-19	78*
FC(F)(F)C(F)(F)c1nc2nc(Cl)c(Cl)nc2[nH]1	4	-20	3	7	2	17
CCC(C)(C)NC(=O)c1ccc(Sc2nncn2C)c([N+](=O)[O-])c1	5	9	14	13	-13	7
Cc1ccccc1C(=O)Nc1cccc(NC(=O)c2ccc(-c3ccc(Br)cc3)o2)c1	9	-7	44	-20	-53*	-18
COc1ccc(CC(=O)OCC(=O)NCc2ccc(F)cc2)cc1	11	-2	15	11	-6	-33
Cc1cc(C)n(C(C[N+](=O)[O-])c2ccc(Cl)cc2)n1 (configuration not stated)	99*	-14	-6	23	5	20
COCCCN1C(=O)C(CC(=O)NCCN2CCOCC2)CC(C(=O)N(C(C)C)C(C)C)=C1C (configuration not stated)	6	0	-24	4	-5	17
Cc1sc2ncnc(Sc3nnnn3-c3ccccc3)c2c1C	72*	67*	80*	24	-54*	101*
CCOc1ccccc1NC(=O)CCS(=O)(=O)c1ccc2c(c1)CCN2C(C)=O	-3	7	3	7	-1	-9
O=C(Cn1cnc2c(NC(=O)OCc3ccccc3)ncnc21)NCCN1CCOCC1	-89	-12	1	4	10	1
Cc1ccc(C(=O)NCCN2C3=NC[C@@H](Cc4ccccc4)N3C[C@H]2Cc2ccc(O)cc2)cc1Br	79*	9	-2	6	5	3
O=C(CSc1nccc(=O)[nH]1)NC1CCCCCCC1	12	-25	15	4	1	-2
Cc1ccc(C(=O)c2ccc(O)cc2)cc1C	-128	-47	5	-126	3	-9
Nc1nonc1-n1nnc(C(=O)N/N=C/c2cccc(Cl)c2)c1-c1cccs1	27	6	27	-17	19	51*
COc1ccc(-c2ccc(NCCN3CCOCC3)nn2)cc1OC	10	-31	-17	5	-3	8
Cc1cc(C(=O)COC(=O)c2ccc(O)cc2)c(C)n1CC1CCCO1 (configuration not stated)	-171	62*	-7	-164	7	50
O=C(Nc1cc(Sc2ccccn2)cc([N+](=O)[O-])c1)c1ccc(Cl)cc1	-40	17	26	-120	-17	65*
CCCCCc1cc(=O)oc2c(C(CCN(CC)CC)c3ccc(N(C)C)cc3)c(OC)cc(OC)c12 (configuration not stated)	100*	5	26	4	-36	7
COc1ccccc1CNC(=O)Cc1ccc(OC)c(OC)c1	9	13	7	5	1	68*
O=C(/C=C/c1ccccc1)CCN1CCOCC1	92*	12	7	-8	-7	19
CCN(CC)C(=O)c1cccc(-c2csc(C(O)c3cccc(Cl)c3)n2)c1 (configuration not stated)	30	45	-6	11	-3	61*
COc1ccc2oc(=Nc3ccccc3)c(-c3nc4ccccc4[nH]3)cc2c1	-155	36	-15	-213	-67*	56*
COc1ccc(/C=C2\SC(=S)N(CCC(=O)N3CCCCC3)C2=O)cc1	50*	14	12	76*	0	50*
Cc1ccc(C=NNC(=O)C(=O)Nc2ccc(Cl)c([N+](=O)[O-])c2)cc1	6	-11	3	3	-15	-8
O=C(c1ccccc1)N1CCC(c2nc(-c3ccc(S(=O)(=O)N4CCOCC4)cc3)no2)CC1	26	.	1	4	2	62*
OCCC1CCCCN1CC(O)COCc1ccc(Cl)cc1 (configuration not stated)	-19	-3	6	16	5	-4
